Records with an inconclusive call do not appear. Unmarked numbers belong to inactive results. Calls come from the whole dose curve; as a rule, active = well fitted inhibition curve with a large enough effect; inconclusive = small, poorly fitted or top-dose-only effect; inactive = flat fitted curve, though single readings scatter. Where a SMILES comes first, the peptide text is derived from it. Bridges are numbered along the chain shown (N, C = ends). [ ]: non-standard residue; d: D form. hArg = N=C(N)NCCCC[C@H](N)C(=O)O; Mpa = O=C(O)CCS
Test system: CP329
Assay: qHTS profiling for inhibitors of Plasmodium falciparum proliferation (AID 504749);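 note: 0% = DMSO vehicle and full inhibition = artemisinin control; nearly all actives have a fitted effect of over 60% in size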
Conditions: P. falciparum in erythrocytes, SYBR Green DNA, 72 h; series mostly up to 28.7 µM; activity, negative = inhibition: at the top concentration
How it was run: (§1)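 Infected RBCs, 0.3% parasitemia/2.5% Hct final; cpd 72 h, 37 C, 5% CO2; lysis buffer with saponin/triton/SYBR Green I, o/n RT dark; FI 485/535; norm. to artemisinin (0.29 uM) and DMSO.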

| Compound | activity, negative = inhibition |
| --- | --- |
| O=C(Cn1ccnc1[N+](=O)[O-])NCCO | 1.14% |
| Cc1c(C)c2c(c(C)c1OC(=O)c1cccnc1)CC[C@@](C)(CCC[C@H](C)CCC[C@H](C)CCCC(C)C)O2 | 0.442% |
| COc1ccc2cc(CCC(C)=O)ccc2c1 | 13.8% [at 12.8 µM] |
| CN(C/C=C/C#CC(C)(C)C)Cc1cccc2ccccc12 | 4.16% |
| CCN(CC)CCc1nc(-c2ccccc2)no1 | 2.79% [at 12.8 µM] |
| COc1nccnc1NS(=O)(=O)c1ccc(N)cc1 | 9.45% |
| Cn1c([N+](=O)[O-])cnc1COC(N)=O | -1.94% |
| COC(=O)c1ccc(O)cc1 | -0.922% |
| CC[N+](CC)(CC(=O)Nc1c(C)cccc1C)Cc1ccccc1 | 0.995% |
| CC1CCN(CCCC(=O)c2ccc(F)cc2)CC1 | -12.4% |
| COc1ccccc1OC(=O)Oc1ccccc1OC | 3.77% |
| CN1CCCN=C1COC(=O)C(O)(c1ccccc1)C1CCCCC1 (configuration not stated) | 2.47% |
| O=C(/C=C/c1ccccc1)OCc1ccccc1 | -2.74% |
| Cc1c(Cn2ccnc2)c2ccccc2n1CCC(=O)O | 5.2% |
| NC(=O)[C@@H]1CSSCCC(=O)N[C@@H](CCCCN=C(N)N)C(=O)NCC(=O)N[C@@H](CC(=O)O)C(=O)N[C@@H](Cc2c[nH]c3ccccc23)C(=O)N2CCC[C@H]2C(=O)N1 ([Mpa][hArg]GDWPC-NH2; disulfide 1-7) | 1.5% |
| N[C@@H](Cc1ccc(O)cc1)C(=O)O | 13.9% |
| CC1CCc2cc(F)cc3c(=O)c(C(=O)O)cn1c23 (configuration not stated) | 6.25% |
| C[C@@H]1O[C@@H](OC[C@H]2O[C@@H](Oc3c(-c4ccc(O)c(O)c4)oc4cc(O)cc(O)c4c3=O)[C@H](O)[C@@H](O)[C@@H]2O)[C@H](O)[C@H](O)[C@H]1O | 7.19% |

| Compound | activity, negative = inhibition |
| --- | --- |
| Cc1onc(-c2ccccc2)c1-c1ccc(S(N)(=O)=O)cc1 | 3.47% |
| COc1ccc(C(=O)NCc2ccc(OCCN(C)C)cc2)cc1OC | -0.848% |
| Cc1ccsc1C(=CCCN1CCC[C@@H](C(=O)O)C1)c1sccc1C | 6.28% |
| CCCCCCCC(=O)OCC(COC(=O)CCCCCCC)OC(=O)CCCCCCC | -3.43% |
| CN/C(=C\[N+](=O)[O-])NCCSCc1csc(CN(C)C)n1 | 6.51% [at 12.8 µM] |
| CCN1CC(CCN2CCOCC2)C(c2ccccc2)(c2ccccc2)C1=O (configuration not stated) | -2.09% |
| NS(=O)(=O)c1ccc(C(=O)O)cc1 | 8.75% |
| CCOC(N)=O | 3.44% |
| Cc1c(NC(C)C)c(=O)n(-c2ccccc2)n1C | 11.1% |
| CCOc1ccc(C(=O)OCCN(CC)CC)cc1 | 7.7% |
| O=C(OOC(=O)c1ccccc1)c1ccccc1 | 4.21% |
| C=CCSCC1Nc2cc(Cl)c(S(N)(=O)=O)cc2S(=O)(=O)N1 (configuration not stated) | -1.51% |
| Cc1c(NC(=O)c2cccnc2)c(=O)n(-c2ccccc2)n1C | -8.98% [at 12.8 µM] |
| CCCCCCCCCCC(CO)CCCCCCCC (configuration not stated) | 4.01% |
| CCOc1cc(NC(C)=O)ccc1C(=O)OC | 0.428% |
| Cc1ncc(CO)c(CN)c1O | 6.11% |
| NS(=O)(=O)c1ccc(NC(=O)CCC(=O)O)cc1 | 2.66% |

Test system: CP335
Assay: as above
Conditions: P. falciparum in erythrocytes, SYBR Green DNA, 72 h; series mostly up to 28.7 µM; activity, negative = inhibition: at the top concentration
How it was run: as §1

| Compound | activity, negative = inhibition |
| --- | --- |
| O=C(Cn1ccnc1[N+](=O)[O-])NCCO | 4.41% |
| Cc1c(C)c2c(c(C)c1OC(=O)c1cccnc1)CC[C@@](C)(CCC[C@H](C)CCC[C@H](C)CCCC(C)C)O2 | -3.95% |
| COc1ccc2cc(CCC(C)=O)ccc2c1 | 3.35% [at 12.8 µM] |
| CN(C/C=C/C#CC(C)(C)C)Cc1cccc2ccccc12 | -13.7% |
| CCN(CC)CCc1nc(-c2ccccc2)no1 | 6.28% [at 12.8 µM] |
| COc1nccnc1NS(=O)(=O)c1ccc(N)cc1 | 1.95% |
| Cn1c([N+](=O)[O-])cnc1COC(N)=O | -0.218% |
| COC(=O)c1ccc(O)cc1 | 3.91% |
| CC[N+](CC)(CC(=O)Nc1c(C)cccc1C)Cc1ccccc1 | 1.88% |
| COc1ccccc1OC(=O)Oc1ccccc1OC | 3.74% |
| CN1CCCN=C1COC(=O)C(O)(c1ccccc1)C1CCCCC1 (configuration not stated) | -0.324% |
| Cc1c(Cn2ccnc2)c2ccccc2n1CCC(=O)O | 1.6% |
| NC(=O)[C@@H]1CSSCCC(=O)N[C@@H](CCCCN=C(N)N)C(=O)NCC(=O)N[C@@H](CC(=O)O)C(=O)N[C@@H](Cc2c[nH]c3ccccc23)C(=O)N2CCC[C@H]2C(=O)N1 ([Mpa][hArg]GDWPC-NH2; disulfide 1-7) | -0.063% |
| N[C@@H](Cc1ccc(O)cc1)C(=O)O | 0.19% |
| CC1CCc2cc(F)cc3c(=O)c(C(=O)O)cn1c23 (configuration not stated) | -19.6% |
| C[C@@H]1O[C@@H](OC[C@H]2O[C@@H](Oc3c(-c4ccc(O)c(O)c4)oc4cc(O)cc(O)c4c3=O)[C@H](O)[C@@H](O)[C@@H]2O)[C@H](O)[C@H](O)[C@H]1O | 4.13% |

| Compound | activity, negative = inhibition |
| --- | --- |
| Cc1onc(-c2ccccc2)c1-c1ccc(S(N)(=O)=O)cc1 | 2.12% |
| COc1ccc(C(=O)NCc2ccc(OCCN(C)C)cc2)cc1OC | 1.8% |
| Cc1ccsc1C(=CCCN1CCC[C@@H](C(=O)O)C1)c1sccc1C | 0.0849% |
| CCCCCCCC(=O)OCC(COC(=O)CCCCCCC)OC(=O)CCCCCCC | 3.18% |
| CN/C(=C\[N+](=O)[O-])NCCSCc1csc(CN(C)C)n1 | 6.56% [at 12.8 µM] |
| NS(=O)(=O)c1ccc(C(=O)O)cc1 | -1.22% |
| CCOC(N)=O | 6.52% |
| Cc1c(NC(C)C)c(=O)n(-c2ccccc2)n1C | 0.832% |
| CCOc1ccc(C(=O)OCCN(CC)CC)cc1 | 8.13% |
| O=C(OOC(=O)c1ccccc1)c1ccccc1 | 0.118% |
| C=CCSCC1Nc2cc(Cl)c(S(N)(=O)=O)cc2S(=O)(=O)N1 (configuration not stated) | 1.09% |
| Cc1c(NC(=O)c2cccnc2)c(=O)n(-c2ccccc2)n1C | -0.108% [at 12.8 µM] |
| CCCCCCCCCCC(CO)CCCCCCCC (configuration not stated) | 1.56% |
| CCOc1cc(NC(C)=O)ccc1C(=O)OC | 7.68% |
| Cc1ncc(CO)c(CN)c1O | -0.0998% |
| NS(=O)(=O)c1ccc(NC(=O)CCC(=O)O)cc1 | 1.46% |
